Compounds with a hit are over-represented: about 10% of the library has one in this group of screens.
BAZ2B inh – inhibitors of human BAZ2B bromodomain; Q9UIF8; AlphaScreen BAZ2B-H3K14Ac peptide displacement; Potency, µM (highest dose often 114 µM), actives largely listed as inhibitors; actives 4.4% (n = 360,000); also: nearly all actives have a fitted effect of over 60% in size
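Complex of BAZ2B and biotin-H3K14Ac (50 nM apiece) forms over 30 min at RT, then faces library compounds up to 110 uM for another 30 min; AlphaScreen beads added, 20 min dark incubation, luminescence read.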
JMJD2A Tudor inh – inhibitors of human JMJD2A Tudor domain; AlphaScreen JMJD2A-Tudor / H3K4me3 peptide binding; Potency, µM (highest dose often 114 µM), usual class: inhibitors; actives 4.4% (n = 390,000); AID 504339; also: nearly all actives have a fitted effect of over 50% in size
Target sequence (O75164 whole entry, looked up, the tested form may be a part): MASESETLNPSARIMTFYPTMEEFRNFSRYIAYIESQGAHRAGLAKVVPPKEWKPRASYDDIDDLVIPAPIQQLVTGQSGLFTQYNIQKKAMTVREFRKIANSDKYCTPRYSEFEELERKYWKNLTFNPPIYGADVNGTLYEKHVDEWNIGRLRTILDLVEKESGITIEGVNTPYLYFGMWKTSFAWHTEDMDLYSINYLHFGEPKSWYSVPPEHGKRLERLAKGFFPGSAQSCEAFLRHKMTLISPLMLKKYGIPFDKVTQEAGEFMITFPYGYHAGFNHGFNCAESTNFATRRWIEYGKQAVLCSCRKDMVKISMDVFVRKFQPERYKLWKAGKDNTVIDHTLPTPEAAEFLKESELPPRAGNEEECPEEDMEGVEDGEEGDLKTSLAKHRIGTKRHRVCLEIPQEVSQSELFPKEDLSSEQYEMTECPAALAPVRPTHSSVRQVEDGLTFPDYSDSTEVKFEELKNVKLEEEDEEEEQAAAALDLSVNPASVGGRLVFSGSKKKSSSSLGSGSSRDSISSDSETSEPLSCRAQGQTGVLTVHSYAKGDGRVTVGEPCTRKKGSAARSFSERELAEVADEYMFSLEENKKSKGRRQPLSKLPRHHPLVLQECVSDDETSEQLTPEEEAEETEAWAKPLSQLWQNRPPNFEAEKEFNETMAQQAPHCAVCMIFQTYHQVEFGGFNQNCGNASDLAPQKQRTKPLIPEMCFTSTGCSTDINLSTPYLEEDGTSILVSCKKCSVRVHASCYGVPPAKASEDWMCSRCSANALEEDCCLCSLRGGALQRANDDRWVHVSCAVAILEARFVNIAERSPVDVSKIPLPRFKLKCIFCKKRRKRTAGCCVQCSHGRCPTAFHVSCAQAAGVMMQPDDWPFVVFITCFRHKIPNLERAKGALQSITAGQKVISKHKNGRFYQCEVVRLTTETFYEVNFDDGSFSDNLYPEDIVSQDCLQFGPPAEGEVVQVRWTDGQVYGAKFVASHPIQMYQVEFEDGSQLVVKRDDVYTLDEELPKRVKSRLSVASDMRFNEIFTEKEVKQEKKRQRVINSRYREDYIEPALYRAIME
GLS inhibitor – glutaminase GLS (human) inhibition. O94925. GLS enzymatic activity, qHTS titration. Potency, µM (titrated, usually from 45.5 µM), hits mostly inhibitors. actives 0.21% (n = 410,000)
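Assay buffer: 45 mM KH2PO4 pH 8.2, 0.02% Tween-20. hKGA acts on L-glutamine (1 mM solution added); product glutamate is reported by an oxidase/peroxidase Amplex Red coupling, with fluorescence taken at baseline and 30 min.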
HP1b binding inh – HP1-beta chromodomain-methylated histone interaction inhibition | AlphaScreen HP1-beta / biotin-H3K9me3 peptide binding | Potency, µM (top dose mostly 114 µM), hits mostly inhibitors | P83916 | actives 0.56% (n = 390,000); also: nearly all actives have a fitted effect of over 70% in size
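HP1-beta protein (50 nM final) preincubated 30 min at room temperature with biotinylated H3(1-18)K9me3 peptide (50 nM) in PBS pH 7.4, 0.01% Tween-20, then compound added for 30 min. AlphaScreen streptavidin donor/nickel chelate acceptor beads (10 ug/mL final), 30 min dark, luminescence read.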
G9a inh – G9a (human) methyltransferase inhibition; G9a H3K9 monomethylation, AlphaScreen, 2 h; Potency, µM (doses to about 102 µM), most hits filed as inhibitors; Q96KQ7; actives 8.8% (n = 350,000); also: nearly all actives have a fitted effect of over 75% in size
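Using a bead-based AlphaScreen, monomethylated H3K9 product from 2 h room-temperature reactions (G9a 20 nM, peptide 500 nM, SAM 20 uM) was detected with 0.5 ug/mL rabbit anti-H3K9me1 antibody.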
Each line names hits and unclear results; the compound was inactive in the other large screens; ! = not confirmed by another sample. Calls follow the shape of the dose curve; as a rule, active = well fitted curve in the direction sought with a large enough effect; inconclusive = small, poorly fitted or top-dose-only effect, or another doubt; inactive = no such curve, though single readings can be large; an effect the other way counts as inactive or inconclusive.

COc1ccc(CCNc2nc(-c3sc(C)nc3C)cs2)cc1OC	BAZ2B inh 32µM, JMJD2A Tudor inh 3.2µM, HP1b binding inh inconclusive, G9a inh 10µM
Cc1ccc(C(=O)N2CCN(Cc3ccc4c(c3)OCO4)CC2)o1	none
O=C(CSc1ccc2nnc(-c3ccc(Cl)cc3)n2n1)N1CCCC1	G9a inh 35µM
CC(C)c1ccc(-c2c(C#N)c(N)nc(SCC(=O)N3CCCCCC3)c2C#N)cc1	BAZ2B inh inconclusive
CCc1noc(C)c1C(=O)N1CCN(S(=O)(=O)c2ccc(Br)cc2)CC1	none
Brc1nnc2n1-c1ccccc1Sc1ccccc1-2	none
Cc1ccc(S(=O)(=O)N/N=C\c2ccc3c(c2)OCO3)cc1	none
C=CCn1c(SCC(=O)Nc2ccc(C)cc2C)nnc1-c1cccnc1	none
NS(=O)(=O)c1ccc(NC(=O)CSc2n[nH]c(=O)n2Cc2ccccc2)cc1	G9a inh inconclusive
O=C(c1ccccc1)c1cc(Cl)ccc1N1C(=O)C=CC1=O	BAZ2B inh 79.4µM, JMJD2A Tudor inh 17.8µM, GLS inhibitor inconclusive, HP1b binding inh 10µM, G9a inh 1.78µM
CCC(C)NC(=O)CSc1nc2cc(S(=O)(=O)N3CCOCC3)ccc2n1CC (centres undefined)	none
C=CCc1c(C)[nH]c2c(OC)cccc2c1=S	JMJD2A Tudor inh inconclusive, G9a inh 3.98µM
O=C1CC/C=C\C[C@@H](CC(=O)N(CCO)Cc2ccccc2)C(=O)NC[C@@H](c2ccccc2)O1	none (no result: BAZ2B inh, G9a inh)
CCCCCOc1ccc2oc(=O)c3c(c2c1)CCCN3C(=O)CN1CCCC(C(=O)OCC)C1 (centres undefined)	none
NC1=NN=C(N2N=C(c3ccco3)CC2(O)C(F)(F)F)n2ncnc2C1 (centres undefined)	BAZ2B inh 79µM
COc1ccc(CCNC(=O)c2cnc(C)cn2)cc1	none
CCCn1c(SCC(=O)NCc2ccccc2)nnc1-c1ccncc1	none
O=c1c2nnn(-c3ccc(Cl)cc3)c2ncn1Cc1ccccn1	none
CC(C)CC(=O)N1CCN(Cc2ccc3ccccc3c2)CC1	BAZ2B inh inconclusive, JMJD2A Tudor inh 25µM, HP1b binding inh inconclusive
COc1cccc(C(=O)OCC(=O)NC23CC4CC(CC(C4)C2)C3)c1	none (no result: BAZ2B inh, G9a inh)
COc1cc(/C=C2\C(=O)NN(c3ccccc3)C2=O)ccc1OCC(N)=O	G9a inh 50µM (no result: JMJD2A Tudor inh, GLS inhibitor, HP1b binding inh)
CCc1ccc(-n2c(=O)c3ccccc3n3c(=S)[nH]nc23)cc1	JMJD2A Tudor inh 4.5µM, G9a inh 1.4µM
O=C(Nc1nsc(-c2ccccc2)n1)c1ccc(F)cc1	G9a inh inconclusive
Cc1ccc2c(c1)NC(=O)C(CC(=O)NCCCN1CCc3ccccc3C1)O2 (centres undefined)	G9a inh 50µM
Nc1ccc(C(=O)Nc2ccccc2C(=O)O)cc1	G9a inh 40µM
Cc1ccc(C)c(S(=O)(=O)/N=C2\C=C(NS(=O)(=O)c3ccccc3)C(=O)c3ccccc32)c1	BAZ2B inh 10µM, JMJD2A Tudor inh 22µM, HP1b binding inh inconclusive, G9a inh 14µM
Cc1cccc(C(=O)NCCNC(=O)c2cnccn2)c1	none
COc1ccc(NC(=O)CSc2nnc(-c3ccco3)n2C)cc1	none
c1ccc(Nc2c(-c3ccco3)nc3ccccn23)cc1	BAZ2B inh 50.1µM, G9a inh inconclusive
CC(C)c1c(O)c(-c2cc3c(c(C(C)C)c2O)CCC2C(C)(C)CCC[C@@]32C)cc2c1CCC1C(C)(C)CCC[C@@]21C (some centres undefined)	none (no result: BAZ2B inh, JMJD2A Tudor inh, GLS inhibitor, HP1b binding inh)
O=C1NC(=O)/C(=C\c2ccsc2)N1	JMJD2A Tudor inh 31.6µM
CCOC(=O)N1CCC(NC(=O)c2ccc3c(c2)sc2nc(-c4ccc(OC)cc4)cn23)CC1	none (no result: JMJD2A Tudor inh, GLS inhibitor, HP1b binding inh)
COc1ccccc1/C=C\C=N\n1c(-c2ccc(Cl)cc2Cl)n[nH]c1=S	BAZ2B inh inconclusive, JMJD2A Tudor inh inconclusive, HP1b binding inh inconclusive, G9a inh 6.31µM
COc1ccc(NC(=O)/C(C#N)=C\c2cc(C)n(-c3ccc4c(c3)OCO4)c2C)cc1	G9a inh inconclusive
CCCCNC(=O)Cc1coc2ccc3ccccc3c12	BAZ2B inh inconclusive, JMJD2A Tudor inh inconclusive
Cc1nc(SCC(N)=O)c([N+](=O)[O-])[nH]1	JMJD2A Tudor inh 40µM
CCn1c(C)c(CS(=O)(=O)c2ccccc2)[nH]c1=O	JMJD2A Tudor inh 22µM, HP1b binding inh 10µM, G9a inh 1µM
Cc1nn(CC(=O)Nc2cc(F)ccc2F)c(=O)c2cccn12	none
COc1ccccc1-c1nnc(C2CCN(S(=O)(=O)c3ccc([N+](=O)[O-])cc3)CC2)o1	BAZ2B inh inconclusive (no result: G9a inh)
Cc1nnc(NC(=O)CSc2nc(N)c(NC(=O)c3cccs3)c(=O)[nH]2)s1	G9a inh inconclusive
O=C(Nc1cccc(-c2csc(Nc3cccc(C(F)(F)F)c3)n2)c1)c1cc([N+](=O)[O-])cc(C(F)(F)F)c1	none
COC(=O)c1ccc(CS(=O)(=O)c2ccc(F)cc2)o1	G9a inh 71µM
CC(=O)Nc1ccc(S(=O)(=O)NCC(=O)OCC(=O)N2CCCc3ccccc32)cc1	none
CCOC(=O)C1=C(CNCc2ccc(Cl)cc2)NC(=O)NC1c1ccccc1 (centres undefined)	BAZ2B inh inconclusive
COC(=O)c1cc(NC(=O)c2nccnc2C(=O)O)cc(C(=O)OC)c1	JMJD2A Tudor inh 56.2µM, G9a inh 44.7µM
O=C(c1cccnc1)N1CCN(Cc2cccc(F)c2)CC1	BAZ2B inh 32µM, JMJD2A Tudor inh 1.6µM, HP1b binding inh 45µM, G9a inh 3.2µM
O=C(Cn1cc(C(F)(F)F)cc(Cl)c1=O)Nc1cccc(Cl)c1	none
O=[N+]([O-])c1cc(C2Nc3cccc4cccc(c34)N2)ccc1Cl	BAZ2B inh inconclusive, G9a inh inconclusive
CCOc1ccc(-c2cc(CCCC(=O)Nc3cccc(OC)c3)no2)cc1	none
Cc1cc(C(=O)N2CCC2(C)C(=O)O)c(C)o1 (centres undefined)	none (no result: BAZ2B inh, JMJD2A Tudor inh, HP1b binding inh, G9a inh)
Cc1ccc(C)c(OCC(O)CN2CCN(CCN3C(=O)c4cccc5cccc(c45)C3=O)CC2)c1 (centres undefined)	BAZ2B inh 50µM, JMJD2A Tudor inh inconclusive, G9a inh inconclusive
COc1ccc(C(=O)NCc2ccccn2)cc1	none
COC(=O)C(Cc1ccccc1)NC(=O)c1cc(=O)[nH]c2ccccc12 (centres undefined)	none
C[C@@](Cc1ccc(O)c(O)c1)(NN)C(=O)O	JMJD2A Tudor inh 79µM, HP1b binding inh inconclusive, G9a inh 3.2µM!
O=C(c1ccco1)N1CCN(Cc2nnc(-c3ccccc3F)o2)CC1	JMJD2A Tudor inh inconclusive, G9a inh 70.8µM
CC(C)CNC(=O)CSc1nnc2ccccn12	G9a inh 45µM
COCCN(Cc1cc2cc(C)c(C)cc2nc1Cl)C(=O)Nc1ccccc1	none
CCOC(=O)C1=C(C)N=c2s/c(=C\c3ccncc3)c(=O)n2C1c1ccc2c(c1)OCO2 (centres undefined)	BAZ2B inh inconclusive, JMJD2A Tudor inh inconclusive
Cc1nc(S(=O)(=O)N2CCOCC2)c(C#N)c(C)c1Cl	JMJD2A Tudor inh 79µM
